# High-throughput results from PubChem.
# DT40 TDP1 CPT: growth inhibition of DT40 Tdp1-/-;hTDP1 cells with camptothecin (screen for TDP1 inhibitors); chicken DT40 Tdp1-/-;hTDP1 cells + 20 nM CPT, ATP luminescence, 48 h; Potency, µM (doses to about 46.2 µM), inactives show top-dose activity change, negative = growth inhibition, most hits filed as inhibitors; 420,000 tested, 12% active; AID 686979; further: potency means the concentration at half of the fitted maximal effect; on the % scale 0 is the no-effect control and ±100 the full control effect; nearly all actives have a fitted effect of over 55% in size
#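 Cell growth measured by CellTiter-Glo luminescence after a minimum 48 h, 37 C compound exposure with 20 nM CPT in Tdp1-knockout DT40 cells stably expressing hTDP1, seeded 400/well; qHTS titration format.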
# TGFb SMAD3 inh: TGF-b pathway inhibition | Potency, µM (titrated, usually from 46.1 µM), for inactives: top-dose activity, negative = inhibition, hits mostly inhibitors | 410,000 tested, 1.2% active | HepG2 CAGA-GFP TGF-b/SMAD3 reporter, GFP fluorescence, 18 h; TGF-beta stimulated, 500 pg/mL final; further: potency means the concentration at half of the fitted maximal effect; on the % scale 0 is the no-effect control and ±100 the full control effect; nearly all actives have a fitted effect of over 65% in size
#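 Smad-responsive CAGA-GFP expression was quantified in HEPG2 cells exposed to compounds and 500 pg/mL final TGF-beta for 18 h at 37 degrees C; unstimulated wells defined full inhibition.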
# ASM inhibitor: inhibitors of human secretory acid sphingomyelinase; P17405; placental ASM, HMU-PC fluorogenic substrate, 60 min; Potency, µM (doses to about 57.5 µM), inactives show at the highest dose activity change, negative = inhibition, most hits filed as inhibitors; 340,000 tested, 0.006% active; AID 504937; further: potency means the concentration at half of the fitted maximal effect
# Target sequence (P17405 47-631 limits assumed): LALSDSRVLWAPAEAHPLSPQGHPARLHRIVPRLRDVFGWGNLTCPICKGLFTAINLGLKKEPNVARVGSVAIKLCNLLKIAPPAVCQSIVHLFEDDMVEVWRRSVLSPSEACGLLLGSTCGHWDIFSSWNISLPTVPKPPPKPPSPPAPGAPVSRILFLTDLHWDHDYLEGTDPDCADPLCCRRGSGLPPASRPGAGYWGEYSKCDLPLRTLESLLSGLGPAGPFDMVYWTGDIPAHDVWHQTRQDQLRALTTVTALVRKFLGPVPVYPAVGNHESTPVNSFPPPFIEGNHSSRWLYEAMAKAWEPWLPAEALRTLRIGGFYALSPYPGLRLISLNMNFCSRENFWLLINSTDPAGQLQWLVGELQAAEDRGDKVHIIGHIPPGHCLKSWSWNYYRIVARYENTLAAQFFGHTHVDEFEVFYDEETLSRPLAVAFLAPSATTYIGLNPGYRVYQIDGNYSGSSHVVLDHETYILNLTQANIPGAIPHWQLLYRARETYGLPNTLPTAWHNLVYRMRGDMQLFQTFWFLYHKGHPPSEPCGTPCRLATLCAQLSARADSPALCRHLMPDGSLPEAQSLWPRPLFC
#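 qHTS format. ASM enzyme prepared from human placenta hydrolyses the fluorogenic substrate HMU-PC0 (9 uM final) over 60 min at 37 °C after a 10 min compound preincubation.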
# DT40 TDP1 no CPT: qHTS for Inhibitors of human tyrosyl-DNA phosphodiesterase 1 (TDP1): qHTS in cells in absence of CPT. DT40 Tdp1-/- hTDP1 cells, no CPT, ATP luminescence, 48 h. Potency, µM (top dose mostly 46.2 µM), for inactives: top-dose activity change, negative = growth inhibition, hits mostly inhibitors. 420,000 tested, 15% active; further: potency means the concentration at half of the fitted maximal effect; on the % scale 0 is the no-effect control and ±100 the full control effect; nearly all actives have a fitted effect of over 55% in size
#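 Luminescent ATP content (CellTiter-Glo) served as the growth readout. Knockout chicken DT40 cells expressing human TDP1 were exposed to compounds without camptothecin for a minimum 48 hr at 37 °C.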
# IL-1B inflam inh: inhibitors of inflammasome signaling (IL-1 beta secretion) | THP-1 LPS/ATP IL-1B secretion, AlphaLISA, 16 h; hits give low values | activity change, % at 57.5 µM | 360,000 tested, 4.7% active; in the data active means activity change below about -50%; inconclusive means mostly about -30% to -49%; further: on the % scale 0 is the no-effect control and ±100 the full control effect
#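 Secreted IL-1B measured by AlphaLISA bead assay after 16 h compound exposure of THP-1 cells; compounds (final up to 57.5 uM) added 1 h before LPS (250 ng/mL) and ATP (1.25 mM) stimulation; lower signal means less secretion.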
# HepG2 viability: kills HepG2 cells in TGF-b inhibitor counter-screen. Potency, µM (series often up to 46.1 µM), for the others: top-dose activity change, negative = cytotoxicity, most hits filed as cytotoxic. HepG2 CAGA-GFP viability, ATP luminescence, 18 h. 410,000 tested, 0.76% active; further: potency means the concentration at half of the fitted maximal effect
#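 HepG2 CAGA-GFP cells (1000/well, DMEM with 1% FBS) received compound, then TGF-beta at 500 pg/mL final, and were incubated 18 hours at 37 degrees C. Viability was read by CellTiter-Glo luminescence. Media-only wells were set as complete cell-killing and DMSO as no toxicity.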
# * hit, by the source's call; i = inactive; u = inconclusive; x = not tested or not shown; [ ] = dose if it differs, or a comment. Shown are actives, neighbours in structure and some others; about 19% of the full set was active somewhere. Unless noted, the call rests on the fitted dose curve; in most records, active means well fitted curve in the direction sought with a large enough effect; inconclusive means small, poorly fitted or top-dose-only effect, or another doubt; inactive means no such curve, though single readings can be large; an effect the other way counts as inactive or inconclusive.
SMILES,DT40 TDP1 CPT,TGFb SMAD3 inh,ASM inhibitor,DT40 TDP1 no CPT,IL-1B inflam inh,HepG2 viability
Cc1cccc(NC(=S)N(CCN(C)C)Cc2cc3cccc(C)c3[nH]c2=O)c1,u,4%,0%,6.5µM*,u,-32%
O=C(NCC1(O)CCCCC1)C1CCC(=O)N(CCc2ccccc2)C1 (stereo not given),0%,-1%,3%,8%,-17,-37%
COc1ccc(Oc2ccc(N/C=C3\CCCC3=O)cc2)cc1,u,0%,7%,26µM*,-12,-25%
CN(c1ccccc1)S(=O)(=O)c1ccc(NC(=O)c2ccc(F)cc2)cc1,-12%,u,-5%,u,-86*,2%
Cc1ccc(CN(C(=O)COc2cc(C)c(Cl)c(C)c2)c2ccccn2)o1,u,u,x,18µM*,x,-39%
Cc1cnc(-n2ncc(C(=O)N(C)C3CCOC3)c2C)nc1-c1ccc(F)cc1 (stereo not given),-2%[9.04 µM],x,x,-10%,x,x
O=[N+]([O-])c1ccc(Oc2cccnc2)c([N+](=O)[O-])c1,4.1µM*,u,2%,5.8µM*,-112*,-21%
COc1cc2ccccc2cc1C(=O)O,-1%,0%,1%,-14%,13,-11%
CCOC(=O)/C(C#N)=C/c1c(Oc2cc(C)cc(C)c2)nc2ccccn2c1=O,-20%,2%,6%,-21%,18,7%
COc1cn(CC(=O)Nc2ccc(C)cc2)c(CN2CCCCC2)cc1=O,10%,7%,x,-14%,x,10%
CCC(=O)Nc1cccc(NC(=O)c2cccc([N+](=O)[O-])c2C)c1,u,0%,-8%,23µM*,3,-20%
COC(=O)C1=CN(c2ccc(Oc3ccccc3)cc2)C(N)=C(C#N)C1c1cccc(OC)c1OC (stereo not given),15µM*,x,x,13µM*,35,x
CC1CCCC(NC(=O)c2nn(C)c3c2CS(=O)(=O)c2ccccc2-3)C1C (stereo not given),u,7%,-2%,9.2µM*,6,-4%
COc1cc2oc(-c3ccccc3)cc(=O)c2cc1O,3%,x,x,0%,x,x
CCOC(=O)C1CCCN(C(=O)c2cccc(S(=O)(=O)N3CCCC3)c2)C1 (stereo not given),-19%,25%,6%,-33%,2,-8%
C(=N\Nc1cc(N2CCCCC2)ncn1)/c1ccco1,-11%,-17%,-2%,-28%,-12,-15%
CCOC(=O)/C=c1\s/c(=C\c2ccc(C#N)cc2)c(=O)n1CC(=O)NCc1ccco1,18%,-15%,14%,-13%,0,-15%
COC(=O)Nc1cc(C(=O)c2ccc(Cl)cc2Cl)c[nH]1,-2%,4%,-3%,-25%,-8,-17%
CCCCN(C)C(=O)C1CCC(CNS(=O)(=O)c2ccc3c(c2)CC(C)N3C(=O)C2CC2)CC1 (stereo not given),10µM*,u,-5%,23µM*,-12,-26%
O=C(/C=C/c1ccc(N2CCCCC2)c([N+](=O)[O-])c1)c1ccc(O)cc1,u,u,-27%,18µM*,-95*,-91%
CCCCN1CC(COCc2ccccc2)Oc2cccc(Oc3ccc(F)cc3)c2S1(=O)=O (stereo not given),u,u,1%,u,28,-6%
CC1CCc2nc(NC(=O)CN3CCOCC3)sc2C1 (stereo not given),2%,42%,2%,-20%,13,15%
O=C(NC1CC1)C1CCN(c2nc3ccccc3s2)CC1,-17%,17%,0%,9%,13,-1%
Cc1cc(=O)[nH]c(SCC(=O)c2ccccc2)c1C#N,-15%,11%,1%,-9%,-2,-2%
CC1(C)OC(C)(C)/C(=C/Nc2ccc(O)cc2)C1=O,u,3%,-1%,23µM*,14,5%
SMILES,DT40 TDP1 CPT,TGFb SMAD3 inh,ASM inhibitor,DT40 TDP1 no CPT,IL-1B inflam inh,HepG2 viability
CCCC[C@@H]1CNC(=S)N1CCc1cccc(F)c1,-74%,-4%,3%,u,-12,-25%
COc1ccc(-c2nc3c4ccccc4n(CC(=O)N4CCN(c5ccccc5F)CC4)c(=O)n3n2)cc1,u,8%,x,u,x,24%
Cc1c(CC(=O)NCCc2ccccc2)c(=O)oc2c(C)c3occ(C(C)(C)C)c3cc12,16µM*,u,x,18µM*,x,-29%
O=C(Nc1sc2c(c1C(=O)O)CCC2)c1cccc(Cl)c1,-25%,-22%,8%,-27%,-4,-14%
CC(Sc1nnc(CN2CCCC2)n1Cc1ccccc1)C(=O)Nc1ccc(F)cc1 (stereo not given),-29%,0%,5%,-9%,-7,-20%
O=C1OCCN1C(=O)[C@H]1[C@H](c2ccc(Cl)cc2)C(c2ccc(F)cc2)=NN1c1ccc(Br)cc1,u,-91%,i,u,-22,-31%
Cc1cc(C)nc(NC(=NCCc2c[nH]c3ccccc23)NC(=O)C(C)(C)C)n1,u,13%,3%,15µM*,-1,-5%
Cc1cc(C)n(-c2nc3ccccc3s2)n1,-7%,12%,3%,32%,0,2%
CC(=O)Nc1nnc(CSCc2ccccc2F)s1,-22%,1%,2%,-26%,13,7.9µM*
O=C(/C=C/c1ccccc1)NNC(=O)C1CC1,-11%,14µM*,0%,-36%,-17,-102%
CCOC(=O)C1CCCN(C(=O)COc2ccc(C(=O)c3ccccc3)cc2)C1 (stereo not given),23µM*,0%,-1%,23µM*,9,-1%
CCOc1ccc(NC(=O)c2cc3c(s2)-c2ccccc2OC3)cc1,u,7%,x,u,x,-1%
CCC(C(=O)Nc1cccc(S(=O)(=O)N(C)c2ccccc2)c1)c1ccccc1 (stereo not given),18µM*,u,-2%,18µM*,-1,-32%
COc1cc(CC(=O)OCC(=O)Nc2ccc(N3CCOCC3)cc2)cc(OC)c1OC,-3%,10%,2%,7%,40,12%
Cc1cc(NCCO)nc(-n2nc(C)cc2C)n1,13%,-9%,5%,-5%,0,21%
CC1C/C(=C\c2cccnc2)C(=O)/C(=C/c2cccnc2)C1 (stereo not given),0.82µM*,u,0%,0.73µM*,-101*,16µM*
